MCF10A rereplic: inducers of DNA re-replication in MCF 10A breast cells; hit rate 2.9% among 350,000; MCF 10A DNA re-replication, Hoechst nuclear intensity, 48 h; Potency, µM (titrated, usually from 46.1 µM), for inactives: top-dose activity, positive = re-replication, usual class: activators; AID 624296; note: % of control where 0% means no effect; nearly all actives have a fitted effect of over 50% in size
KB-V1 cytotox: kills drug-selected multidrug resistant KB-V1 cells. hit rate 3.4% among 400,000. KB-V1 MDR cells viability, CellTiter-Glo, 72 h. Potency, µM (titrated, usually from 46.1 µM), usual class: cytotoxic; note: % is set by controls: 0 for no effect and ±100 for the full control effect; nearly all actives have a fitted effect of over 60% in size
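Potencies derive from concentration-effect curves fitted to normalized luminescence (CellTiter-Glo) of KB-V1 cells treated for 72 h at 37 degrees C in phenol-red-free DMEM containing 10% FBS.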
SW480 rereplic: induces DNA re-replication in SW480 colon adenocarcinoma cells. SW480 DNA re-replication, Hoechst DNA content imaging, 48 h. Potency, µM (series often up to 46.1 µM), for the others: at the top dose re-replication activation, most hits filed as activators. hit rate 1.8% among 340,000. AID 624297; note: % of control where 0% means no effect; nearly all actives have a fitted effect of over 55% in size
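Treated cells incubate 48 hr (37 C, 5% CO2), are stained 40 min with Hoechst, and nuclear fluorescence is enumerated; a rise in nuclei with high DNA signal marks re-replication.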
KB-3-1 cytotox: KB-3-1 parental cell cytotoxicity; KB-3-1 viability, CellTiter-Glo ATP luminescence, 72 h; Potency, µM (top dose mostly 46.1 µM), usual class: cytotoxic; hit rate 1.4% among 400,000; AID 1347075; note: % is set by controls: 0 for no effect and ±100 for the full control effect; nearly all actives have a fitted effect of over 60% in size
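Cells are dispensed, compounds pinned in, plates held at 37 °C for 72 h, then CellTiter-Glo is added and luminescence read after 10 minutes. Cell line: parental KB-3-1 in phenol-red-free DMEM, 10% FBS.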
12-LOX inh: blocks human arachidonate 12S-lipoxygenase. hit rate 1.1% among 580,000. purified 12hLO, xylenol orange hydroperoxide absorbance. Potency, µM (top dose mostly 108 µM), for inactives: top-dose activity change, negative = inhibition, most hits filed as inhibitors; note: % is set by controls: 0 for no effect and ±100 for the full control effect
Target sequence (P18054 whole entry, looked up): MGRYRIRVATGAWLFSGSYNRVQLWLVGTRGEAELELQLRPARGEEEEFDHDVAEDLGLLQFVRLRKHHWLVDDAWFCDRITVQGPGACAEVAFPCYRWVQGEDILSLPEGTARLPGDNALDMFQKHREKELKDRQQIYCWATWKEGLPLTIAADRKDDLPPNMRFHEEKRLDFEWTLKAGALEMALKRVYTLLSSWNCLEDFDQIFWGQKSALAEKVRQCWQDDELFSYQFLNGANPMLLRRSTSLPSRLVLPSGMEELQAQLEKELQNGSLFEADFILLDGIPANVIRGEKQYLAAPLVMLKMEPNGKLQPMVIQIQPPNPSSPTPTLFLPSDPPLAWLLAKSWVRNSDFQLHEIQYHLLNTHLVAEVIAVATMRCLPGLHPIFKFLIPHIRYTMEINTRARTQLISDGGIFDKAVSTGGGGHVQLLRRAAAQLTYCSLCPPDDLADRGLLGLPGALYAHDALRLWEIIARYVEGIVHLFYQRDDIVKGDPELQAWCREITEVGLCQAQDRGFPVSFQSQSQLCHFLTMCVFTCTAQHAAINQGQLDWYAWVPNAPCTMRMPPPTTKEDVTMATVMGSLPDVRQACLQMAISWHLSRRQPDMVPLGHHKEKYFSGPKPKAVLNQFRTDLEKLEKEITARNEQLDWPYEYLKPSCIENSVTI
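Purified human 12hLO (150 nM final) in 25 mM Hepes, 0.01% Triton X-100, pH 7.0 was preincubated 15 min at room temperature with compound. Then 40 uM arachidonic acid was added, 30 min. Hydroperoxide was read by Fe-XO absorbance ratio 573/405 nm.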
PINK1 modulator: PINK1 expression modulation; PINK1 immunofluorescence, high-content cytometry, 24 h; Potency, µM (top dose mostly 76.6 µM), without a hit: top-dose activation (PINK1 increase), actives largely listed as activators; hit rate 0.2% among 410,000; AID 624263; active = well fitted activation curve with a large enough effect; inconclusive = small, poorly fitted or top-dose-only effect; cell line not stated here; note: % of control where 0% means no effect; nearly all actives have a fitted effect of over 65% in size
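Measures PINK1 amount and localization on or inside mitochondria by immunofluorescence. Stable cells get compounds at 5 concentrations for 24 hours before fixation and staining; CCCP controls included.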
Starred values were filed as active, the others as inactive; i = inactive; ? = inconclusive; / = no result shown; [ ] = another dose, or the depositor's remark. An excerpt weighted towards active compounds, which were near 5.8% of everything screened. Unless noted, calls come from the whole dose curve; as a rule, active = well fitted curve in the direction sought with a large enough effect; inconclusive = small, poorly fitted or top-dose-only effect, or another doubt; inactive = no such curve, though single readings can be large; an effect the other way counts as inactive or inconclusive. Potency is the fitted concentration of half-maximal effect.

SMILES	MCF10A rereplic	KB-V1 cytotox	SW480 rereplic	KB-3-1 cytotox	12-LOX inh	PINK1 modulator
NNC(=O)c1cc2c(ccc3ccccc32)o1	?	?	?	i	-6.8%	0.4%
Cc1noc(C)c1C1CCCN1Cc1cn(-c2ccccc2)nn1 (stereo unspecified)	/	/	/	/	14.4%	/
O=c1c2nc(-c3ccsc3)ccc2ncn1-c1ccc(F)cc1F	/	/	/	/	4.7%[176 µM]	/
O=C(Cc1ccccc1)Nc1nc(-c2ccc(F)c(F)c2)cs1	24.3%	i	-0.8%	i	0.2%	10.7%
COc1ccc(C(=O)C(C)OC(=O)c2cc3cccc(OC)c3oc2=O)cc1 (stereo unspecified)	/	/	/	/	10.8%	/
O=C(c1ccccc1)C(CCc1ccccn1)CCc1ccccn1	5.6%	i	2.2%	i	-5.8%	2.1%
O=c1cc(N2CCCCC2)c(-c2ccccc2)nn1Cc1ccc(Cl)cc1Cl	14.6µM*	i	18.2%	i	?	-0.2%
Cc1cc(C)c(S(=O)(=O)NCCn2c(C)cnc2C2CC2)c(C)c1	/	/	/	/	12.4%	/
Cc1cc(C)cc(-c2nnc(SCC(=O)N3CCC3)o2)c1	/	/	/	/	-7.7%	/
COC(=O)c1ccccc1NC1=C/C(=N\S(=O)(=O)c2ccc(C(=O)O)cc2)c2ccccc2C1=O	?	18.4µM*	2.91µM*	?	/	-3.2%
NC(=S)NN=C1c2ccccc2-c2c(F)c(F)c(F)c(F)c21	6.51µM*	?	14.6µM*	?	?	0.8%
COCc1c(C(=O)OCC(=O)NCC2CCCO2)sc2cccc(F)c12 (stereo unspecified)	/	/	/	/	0.0%	/
CCc1ccc(NC(=S)Nc2cccc3cnccc23)cc1	1.6%	20.6µM*	6.3%	?	14.0%	0.4%
CC1=Nc2cc(C(=O)NCc3ccco3)ccc2Sc2ccc(C)cc21	1.03µM*	0.581µM*	1.3µM*	?	-13.6%	12.6%
COc1cc(C(=O)N2CCN(c3ccc(C)cc3C)CC2)cc(OC)c1OC	18.4µM*	?	6.51µM*	2.31µM*	263.7%	2.6%
CCCc1noc(-c2cn(C3CCN(C(=O)c4ccc(F)c(F)c4)CC3)nn2)n1	/	/	/	/	-15.3%	/
COC(=O)C1=C(C)N(Cc2ccc(C)cc2)C(=O)/C1=C\c1cc(OC)c(OC)c(OC)c1	?	?	?	i	?	6.4%
Cc1nc(SCc2nc(-c3cccc(Cl)c3)oc2C)[nH]c(=O)c1C	/	/	/	/	-16.7%	/
COC(=O)C1=CN(c2ccc(F)cc2)C(N)=C(C#N)C1c1ccccc1 (stereo unspecified)	/	?	/	?	44.7µM*	/
Cc1cc(C(=O)N2CCN(Cc3ccccc3)CC2)c2ccccc2n1	/	/	/	/	28.8%	/
Cc1nc(N2CCN(Cc3ccccc3)CC2)nc2c1C(=O)CC(C)C2 (stereo unspecified)	4.3%	20.6µM*	9.1%	i	0.0%	2.7%
Cc1nnn(C23CC4CC(CC(CC(=O)Nc5ccc(C)c(Cl)c5)(C4)C2)C3)n1	15.5%	7.31µM*	-1.4%	i	-16.6%	6.0%
COc1cccc(NC(=S)N/N=C2\CC(C)(C)Oc3ccc(O)cc32)c1	?	i	8.6%	i	31.6µM*	1.2%
O=S(=O)(c1ccc(F)cc1)N1CCN(CC(O)COCc2ccccc2)CC1 (stereo unspecified)	-3.0%	20.6µM*	-1.6%	i	-12.9%	-2.1%
S=c1[nH]nc(-c2cc(-c3ccccc3)n[nH]2)n1/N=C/c1ccc(Br)s1	?	i	-93.0%	i	25.1µM*	-0.3%
SMILES	MCF10A rereplic	KB-V1 cytotox	SW480 rereplic	KB-3-1 cytotox	12-LOX inh	PINK1 modulator
Cc1ccc2nc(SCC(=O)c3c(C)[nH]c4ccccc34)[nH]c2c1	13µM*	?	8.9%	i	-10.2%	-2.1%
CN1CCc2c([nH]c3ccccc23)C12CCN(C(=O)c1ccc3ncccc3c1)CC2	/	/	/	/	-2.0%	/
Cc1ccc(NC(=O)CSC2=C(C#N)C(c3ccco3)C3=C(CCCC3=O)N2)cc1 (stereo unspecified)	?	i	-0.7%[9.22 µM]	i	-27.7%	-2.1%
O=C(Cn1c(COc2ccccc2)nc2ccccc21)Nc1cc(Cl)cc(Cl)c1	11.6µM*	i	-2.2%	i	?	3.4%
CCCc1nc2ccccc2c(C(=O)OCC(=O)NC(C)C(C)C)c1CC (stereo unspecified)	/	/	/	/	5.9%	/
Cc1cccc(C)c1NC(=O)CCCSc1nnc(-c2ccc(Cl)cc2)n1-c1ccccc1	?	2.91µM*	?	4.11µM*	-12.5%	11.3%
COc1ccc(Br)cc1/C=N/n1c(C)nc2ccccc2c1=O	9.0%	i	-4.5%	i	0.0%	2.1%
Cc1ccccc1OCCNc1ccc(C(F)(F)F)cc1[N+](=O)[O-]	16.7%	?	-11.2%	16.4µM*	-15.9%	3.2%
COc1ccc2c(COC(=O)CNC(=O)c3ccc(C)c(C)c3)cc(=O)oc2c1	/	/	/	/	-18.7%	/
CCOc1cc(C(=O)Nc2ccc3c(c2)OCO3)ccc1OC(F)F	-1.8%	20.6µM*	-10.7%	i	6.8%	/
COc1ccccc1CCNC(=O)c1csc(NC(C)C)n1	/	/	/	/	25.0%	/
CCOc1ccc(NC(=O)c2c(NCc3cccs3)sc3c2CCC(C)C3)cc1 (stereo unspecified)	/	i	/	i	-0.1%	1.9%
CCCOc1ccc(CCCN=C(N)N)cc1Cl	?	i	21.3%	20.6µM*	?	-1.9%
Cc1ccc2oc(-c3cccc(N)c3)nc2c1	-42.1%	?	-7.5%	i	1.5%	-1.1%
Cc1cccc(NC(=O)CCc2c[nH]c3ccccc23)c1	/	/	/	/	-23.9%	/
CN1CCN(c2ccccc2NC(=O)c2c(F)cccc2F)CC1	-3.7%	i	-2.9%	i	1.7%	0.4%
Cc1cc(Oc2ccccc2)nc(NCc2ccccc2)n1	19.0%	20.6µM*	?	16.4µM*	15.4%	11.8%
Cc1cc(C(=O)COC(=O)c2ccc(N)c([N+](=O)[O-])c2)c(C)n1-c1ccc2c(c1)OCO2	2.0%	?	-0.1%	?	-15.5%	-0.6%
CC(C)C[C@@H]1NC(=O)[C@H](Cc2ccccc2)N(C)C(=O)[C@H](C)NC(=O)c2ccccc2NC(=O)[C@H](Cc2ccc(O)cc2)N(C)C1=O	2.5%	i	-39.8%	i	14.1%	0.8%
COc1ccc(-c2c(-c3cc(OC)cc(OC)c3)n(C)c3ccc(-c4cnc(N)nc4)cc23)cc1	?	i	1.0%	i	?	3.6%
COc1ccc(NC(=O)c2cc3c(n2C)CCN(Cc2ccc(F)cc2)C3)cc1	/	/	/	/	17.8µM*	/
O=C(NC12CC3CC(CC(C3)C1)C2)c1ccc(-c2ccc(Br)cc2)o1	20.6µM*	?	?	i	-20.7%	?
Cc1nc2ccccc2c(=O)n1/N=C/c1c(O)ccc2ccccc12	12.8%	i	2.91µM*	i	-7.5%	13.4%

Source: PubChem BioAssay (National Center for Advancing Translational Sciences (NCATS))
